Test results published in PubChem BioAssay AID2113 (National Center for Advancing Translational Sciences (NCATS), 2009).
Results filed as inconclusive are left out. A call without a number means that no potency is given here. Calls of active or inactive are those of the source. Calls come from the whole dose curve; as a rule, active = well fitted curve in either direction with a large enough effect; inconclusive = small, poorly fitted or top-dose-only effect; inactive = no such curve, though single readings can be large or run the other way.

Target: Lysosomal alpha-glucosidase (Homo sapiens) (UniProt P10253)
Experiment: Confirmation of Inhibitors and Activators of Human alpha-Glucosidase From Spleen Homogenate
Settings: alpha-glucosidase enzyme activity; series mostly up to 60.5 µM
Source text: NIH Chemical Genomics Center [NCGC]
NIH Molecular Libraries Probe Production centers Network [MLPCN]
Assay Submitter (PI): Wei Zheng
Alpha-glucosidase is responsible for hydrolysis of terminal, non-reducing 1,4-linked alpha-D-glucose residues with release of alpha-D-glucose. It is a lysosomal hydrolase that is required for the degradation of a small percentage (1-3%) of cellular glycogen in human. Deficiency of this enzyme results in glycogen-storage disease type II (GSDII), also referred to as Pompe disease, an autosomal recessive disorder. Structurally normal glycogen is accumulated in lysosomes and cytoplasm in affected patients, primarily in muscle tissues. Excessive glycogen storage within lysosomes may interrupt normal functioning of other organelles and leads to cellular injury. In turn, this leads to enlargement and dysfunction of the entire organ involved (eg, cardiomyopathy and muscle weakness).
It has reported that the improper folding and trafficking of alpha-glucosidase resultinged from the genetic mutations may account for a significant number of Pomrope patients. […] We optimized this alpha-glucosidase assay in 1536-well plate format for identifying the novel small molecule inhibitors with the structures other than the sugar analogs in order to develop the new pharmacological chaperones. In particular, this assay is directed towards discovering compounds active in a more natural setting, tissue homogenate, that may have been missed by screens of the purified enzyme under more stringent conditions. This assay attempted to confirm hits from the primary screening.
NCGC Assay Protocol Summary:
This is a fluorogenic enzyme assay with 4-methylumbelliferyl-alpha-D-glucopyranoside as the substrate and human spleen homogenate containing alpha-glucosidase as the enzyme preparation. Upon hydrolysis of this fluorogenic substrate, the resulting product, 4-methylumbelliferone (which excites at 365 nm and emits at 440 nm) can be detected by a fluorescence plate reader. Data were normalized to the controls for basal activity (without enzyme) and 100% activity (with enzyme). The AC50 values were determined from concentration-response data modeled with the standard Hill equation.
Assay buffer: 50 mM citric acid (titrated with potassium phosphate to pH 5.0), 0.01% Tween-20 (pH 5.0 is an optimal condition for this enzyme assay)
1536-well assay protocol for the alpha-glucosidase from human spleen homogenate:
(1) Add 2 ul/well spleen homogenate (1 ug)
(2) Add 23 nL compounds in DMSO solution. The final titration was 0.5 nM to 58 uM.
(3) Add 2 ul of substrate (1 mM final)
(4) Incubate at 37 C for 40 min
(5) Add 2 ul stop solution (1M NaOH and 1M Glycine mixture, pH 10)
(6) Detect the assay plate in a ViewLux plate reader (PerkinElmer) with Ex=365 nm and Em=440nm.
Keywords: Alpha-glucosidase, Pompe Disease, pharmacological chaperone, chaperone therapy, high throughput screening, alpha-glucosidase inhibitor, MLSMR, MLSCN, NIH Roadmap, qHTS and NCGC
Potency is the fitted concentration of half-maximal effect.

Row | Structure (SMILES) | Potency
1 | CCCN1CNc2c(c(=O)[nH]c(=S)n2CCc2cc(Cl)ccc2Cl)C1 | 14.1 µM (active)
2 | O=S(=O)(c1cccnc1)N1CCOCC1 | inactive
3 | CCCN1CNc2c(c(=O)[nH]c(=S)n2CCc2cc(C)ccc2C)C1 | 8.91 µM (active)
4 | CC1(CCc2ccc3c(c2)OCO3)NC(=O)c2ccccc2N1 (stereo not given) | inactive
5 | C/C=C1\COC(C(=O)NCCN2CCOCC2)(C(F)(F)F)C=C1C=C1CCCCC1 (stereo not given) | inactive
6 | Cn1c(=O)c2c(nc(NCc3ccc4c(c3)OCO4)n2Cc2ccc(F)cc2)n(C)c1=O | inactive
7 | CCCCn1c(N)c(NCC)c(=O)[nH]c1=O | inactive
8 | Nc1cccc(S(=O)(=O)N2CCOCC2)c1 | inactive
9 | O=c1oc2ccccc2cc1-c1nc2c(s1)CCc1ccccc1-2 | inactive
10 | O=C(CSc1ccccc1)Nc1nnc(/C=C/c2ccccc2)s1 | inactive
11 | O=Cc1ccc(N2CCN(S(=O)(=O)c3ccc4c(c3)CC(=O)N4)CC2)cc1 | 4.61 µM [inhibitor] (active)
12 | COc1ccc(S(=O)(=O)N2CCN(C(=O)COc3ccc4c(C)cc(=O)oc4c3)CC2)cc1 | inactive
13 | Cc1sc(-c2cc3c(ccc4ccccc43)oc2=O)nc1-c1ccccc1 | inactive
14 | O=C(c1cc2c(ccc3ccccc32)oc1=O)N1CCN(CCO)CC1 | inactive
15 | O=C1Cc2cc(S(=O)(=O)N3CCN(c4ccc(O)cc4)CC3)ccc2N1 | 6.68 µM [inhibitor] (active)
16 | O=S(=O)(c1ccc(-c2ccccc2)cc1)N1CCOCC1 | inactive
17 | CN(CCO)S(=O)(=O)c1ccc2c(c1)C(=NN)c1cc(S(=O)(=O)N(C)CCO)ccc1-2 | inactive
18 | CCCN1CNc2c(c(=O)[nH]c(=S)n2CCc2cc(OC)cc(OC)c2)C1 | 11.2 µM (active)
19 | Clc1cc2c(cc1/C=C/c1ccc3ccccc3n1)OCO2 | inactive
20 | CCCN1CNc2c(c(=O)[nH]c(=S)n2Cc2ccc(OC)c(OC)c2)C1 | 12.6 µM (active)

Row | Structure (SMILES) | Potency
21 | COC(=O)c1cccc(S(=O)(=O)N2CCOCC2)c1 | inactive
22 | CCC(C)Nc1nc(-c2cccc(OC)c2O)nc2ccccc12 (stereo not given) | inactive
23 | O=c1oc2ccc3ccccc3c2cc1-c1nc(CCCBr)cs1 | inactive
24 | COc1ccc(C#Cc2c[nH]c(=O)c3cncnc23)cc1OC | inactive
25 | O=S(=O)(c1ccc(Cl)cc1)N1CCOCC1 | inactive
26 | N#Cc1c(-c2ccc(F)cc2)cc(-c2cccnc2)nc1N | inactive
27 | O=C(COC(=O)c1ccccc1Br)NCCc1ccc(F)cc1 | inactive
28 | Cc1ccc(-n2c3c(c(=O)[nH]c2=S)C(C(F)(F)F)(C(F)(F)F)NC(=O)N3)cc1 | inactive
29 | Cc1c(C#N)c(N)nc2c3c(sc12)NC(=O)CC3c1ccc(Cl)cc1 (stereo not given) | inactive
30 | Cc1cc(C)nc(SCc2cc(=O)c(OC(=O)c3ccco3)co2)n1 | inactive
31 | O=NOc1ccc(/C=C/c2nccc3c2[nH]c2ccccc23)cc1 | inactive
32 | CCCN1CNc2c(c(=O)[nH]c(=S)n2CCc2cccc(C)c2)C1 | 35.5 µM (active)
33 | O=S(=O)(c1ccccc1)N1CCNCC1 | inactive
34 | COc1ccc2nc(-c3ccc(N(C)C)cc3)sc2c1 | 7.08 µM (active)
35 | COc1cc(-c2cc(N3C(=O)Nc4ccccc4N3O)n[nH]2)cc(OC)c1OC | inactive
36 | CC(=O)c1ccc(N2CCN(S(=O)(=O)c3ccc4c(c3)CC(C)N4C(C)=O)CC2)cc1 (stereo not given) | inactive
37 | CC(C)Cn1c(SCC(=O)N2CCN(S(=O)(=O)c3ccccc3)CC2)nc2ccccc21 | inactive
38 | Cc1sc(-c2cc3cc(Br)ccc3oc2=O)nc1-c1ccccc1 | inactive
39 | COC(=O)c1c(NC(=O)Cn2nc(C(F)F)cc2C(F)F)sc(C)c1C | inactive
40 | C[C@H]1OC(OC2C(O)[C@@H](O)C(OC3C(O)[C@@H](O)C(O)O[C@@H]3CO)O[C@@H]2CO)[C@H](O)C(O)C1N[C@H]1C=C(CO)[C@@H](O)[C@H](O)C1O (stereo not given in full) | inactive
